Measurements from ChEMBL document CHEMBL3988442, “University of Dundee, Small-Polar-MMV Screening Library” (2021).

The compounds below were run against T1, Aspartate--tRNA(Asp/Asn) ligase (Mycobacterium tuberculosis (strain ATCC 25618 / H37Rv)) (UniProt P9WFW3) (assay: Assay for Asp RNA synthetase-1 from Mycobacterium tuberculosis). Conditions: 30 µM.
T1 sequence (whole entry): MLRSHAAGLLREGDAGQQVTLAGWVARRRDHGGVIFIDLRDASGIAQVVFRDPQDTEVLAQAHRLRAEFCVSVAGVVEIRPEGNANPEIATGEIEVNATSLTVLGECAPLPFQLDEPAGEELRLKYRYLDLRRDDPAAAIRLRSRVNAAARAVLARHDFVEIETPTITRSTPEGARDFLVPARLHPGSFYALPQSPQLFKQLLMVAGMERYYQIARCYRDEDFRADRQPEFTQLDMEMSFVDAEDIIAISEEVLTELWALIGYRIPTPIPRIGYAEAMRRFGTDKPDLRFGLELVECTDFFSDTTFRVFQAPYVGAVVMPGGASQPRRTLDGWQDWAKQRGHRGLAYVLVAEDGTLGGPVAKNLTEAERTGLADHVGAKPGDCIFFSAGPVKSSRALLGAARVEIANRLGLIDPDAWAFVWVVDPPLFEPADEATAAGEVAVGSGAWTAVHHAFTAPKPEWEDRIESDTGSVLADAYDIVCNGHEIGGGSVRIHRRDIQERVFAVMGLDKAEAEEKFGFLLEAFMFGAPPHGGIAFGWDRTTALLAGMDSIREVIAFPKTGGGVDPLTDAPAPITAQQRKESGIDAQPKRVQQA
Format: functional
Design: scale not given: direction of the effect not stated beside the values

Row | Structure (SMILES) | Percent Effect [%]
1 | CN(Cc1ccco1)C(=O)[C@H]1CSCN1C(=O)OC(C)(C)C | -1.74
2 | Cc1nc(CN2CCC3(CC2)NC(=O)CC3c2ccccc2)cs1 (stereo not given) | -5.35
3 | CC(=O)c1cn(CCC(=O)NCCC(=O)O)c2ccccc12 | -4.27
4 | Cc1ccc2cnn(CCC(=O)NCc3c(C)nn(C)c3C)c2c1 | 8.17
5 | Cc1cc(C)c(CNC(=O)NCC(O)COc2ccccc2)c(=O)[nH]1 (stereo not given) | 4.61
6 | COCC1CN(Cc2ccc(OC)cc2)Cc2nn(C)cc21 (stereo not given) | 14.5
7 | N#Cc1ccc(OCCCN2CCc3cncnc3C2)cc1 | -3.6
8 | CC(C)NC(=O)c1sccc1N(C)S(=O)(=O)c1ccc(Cl)cc1 | 4.25
9 | O=C(CCC(=O)N1CCCC1c1cccs1)N1CCc2sccc2C1 (stereo not given) | -0.31
10 | COCCO[C@H]1CCN(Cc2cccs2)[C@H]1Cc1cccnc1 | 0.0141
11 | CCCS(=O)(=O)N1CCC2(CN(c3ccsc3)C(=O)CN2C)C1 (stereo not given) | -3.98
12 | O=C(NCC1CCOC1)N1CCN(Cc2ccc3c(c2)CCO3)CC1 (stereo not given) | -0.0562
13 | CC(C)NC(=O)Nc1ccc(CNCc2cccc(C#N)c2)cc1 | 0.232
14 | O=C(NCc1ccccn1)[C@@H]1CCO[C@@H]2CCN(Cc3ccoc3)C[C@H]21 | 7.04
15 | CCN(CC)C(=O)c1nnn(Cc2ccccc2)c1OC | 0.348
16 | CN(C)CCN1C(=O)CCC12CCN(C(=O)c1cccnc1)CC2 | -0.637
17 | CN1CCN(C[C@@H]2OC[C@H]3CN(Cc4ccsc4)CC[C@H]32)CC1 | -4.08
18 | Cc1cc(=O)n(CC(=O)Nc2ccc(C(N)=O)cc2)nc1C | -0.0781
19 | CCN(CC)Cc1cn2c(n1)CN(C(=O)c1cc(C)on1)CC2 | 3.22
20 | CCC1=N[C@@]2(CC[C@@H]3CN(CC(=O)N(C)C)C[C@@H]32)C(=O)N1CC1CC1 | -4.18

Row | Structure (SMILES) | Percent Effect [%]
21 | Cc1cnn(CC2CCCN2CC(=O)Nc2nc(C)cs2)c1 (stereo not given) | 1.62
22 | Cc1cnn(C2CCCN(C(=O)c3ccc(N(C)C)nn3)C2)c1 (stereo not given) | -1.49
23 | Cc1nc(C)n(C2CCCN(C(=O)c3ccc4c(c3)COC4)C2)n1 (stereo not given) | 0.699
24 | CCn1cc(N)c(C(=O)NCc2cnn(C)c2)n1 | -1.99
25 | Cc1ccc2cc(C3(O)CCN(C(=O)CN4CCCC4)CC3)ccc2n1 | 1.48
26 | CCc1ccc(CN2C[C@@H]3OCCN(c4ccnc(N(C)C)n4)[C@@H]3C2)o1 | -6.22
27 | Cn1c(Cn2cccn2)nnc1C1CCCN(c2ccncc2)C1 (stereo not given) | 1.37
28 | O=C(CCc1nc2cccnc2[nH]1)NCc1cccnc1 | -0.232
29 | Cc1cc(C[C@@H]2CCC[C@H]2NCc2cc(C)c(O)c(C)c2)on1 | 2.31
30 | CC(C)n1[nH]c(=O)c2c1NC(=O)CC2c1cccnc1 (stereo not given) | -1.05
31 | COc1ccc(CNCc2ccnc(N3CCCCC3)c2)cc1OC | -2.15
32 | COc1cccc(OCC2CCCN(C(C)=O)C2)c1 (stereo not given) | 3.99
33 | Cc1ccoc1C(=O)NC1CCN(Cc2csc3c(F)cccc23)CC1 | -0.83
34 | O=C(NC[C@@H]1CCCN1)c1cc(COc2cccc(C(F)(F)F)c2)[nH]n1 | 1.98
35 | CN1CCCC1c1ccc(C(=O)N2CCc3ccccc3C2)s1 (stereo not given) | -5.54
36 | c1cnnc(N2CCCC(NCc3nnc(-c4ccco4)o3)C2)c1 (stereo not given) | -0.7
37 | Cc1nc(C)c(C(=O)NCCNC(=O)Cc2ccccc2)s1 | -1.6
38 | O=C(C1SCCc2sccc21)N1CCN(CCO)CC1 (stereo not given) | -0.774
39 | O=C(c1cc[nH]n1)N1CCCC1C1CCN(Cc2ccccc2)CC1 (stereo not given) | 6.59
40 | CCCS(=O)(=O)N1CCN(c2cc(-n3cnc(C)c3C)nc(C)n2)CC1 | -3.39

Each compound was assayed against Shiga toxin 2 (Escherichia coli O157:H7) (UniProt P09385+P09386) (assay: E. coli 0.157:H7 Shiga Toxin SOP - stx2 screening assay). Conditions: 30 µM.
Format: functional
Design: scale not given: direction of the effect not stated beside the values

Row | Structure (SMILES) | Percent Effect [%]
41 | CN(Cc1ccco1)C(=O)[C@H]1CSCN1C(=O)OC(C)(C)C | 10.2
42 | Cc1nc(CN2CCC3(CC2)NC(=O)CC3c2ccccc2)cs1 (stereo not given) | 7.78
43 | CC(=O)c1cn(CCC(=O)NCCC(=O)O)c2ccccc12 | -25.1
44 | Cc1ccc2cnn(CCC(=O)NCc3c(C)nn(C)c3C)c2c1 | -18.4
45 | Cc1cc(C)c(CNC(=O)NCC(O)COc2ccccc2)c(=O)[nH]1 (stereo not given) | 27.6
46 | COCC1CN(Cc2ccc(OC)cc2)Cc2nn(C)cc21 (stereo not given) | -22.6
47 | N#Cc1ccc(OCCCN2CCc3cncnc3C2)cc1 | -20.7
48 | CC(C)NC(=O)c1sccc1N(C)S(=O)(=O)c1ccc(Cl)cc1 | -18.9
49 | O=C(CCC(=O)N1CCCC1c1cccs1)N1CCc2sccc2C1 (stereo not given) | -7.21
50 | COCCO[C@H]1CCN(Cc2cccs2)[C@H]1Cc1cccnc1 | 9.31
51 | CCCS(=O)(=O)N1CCC2(CN(c3ccsc3)C(=O)CN2C)C1 (stereo not given) | -8.23
52 | O=C(NCC1CCOC1)N1CCN(Cc2ccc3c(c2)CCO3)CC1 (stereo not given) | 28.1
53 | CC(C)NC(=O)Nc1ccc(CNCc2cccc(C#N)c2)cc1 | -108
54 | O=C(NCc1ccccn1)[C@@H]1CCO[C@@H]2CCN(Cc3ccoc3)C[C@H]21 | 4.93
55 | CCN(CC)C(=O)c1nnn(Cc2ccccc2)c1OC | 3.85
56 | CN(C)CCN1C(=O)CCC12CCN(C(=O)c1cccnc1)CC2 | -8.32
57 | CN1CCN(C[C@@H]2OC[C@H]3CN(Cc4ccsc4)CC[C@H]32)CC1 | 3.13
58 | Cc1cc(=O)n(CC(=O)Nc2ccc(C(N)=O)cc2)nc1C | -33
59 | CCN(CC)Cc1cn2c(n1)CN(C(=O)c1cc(C)on1)CC2 | 2.01
60 | CCC1=N[C@@]2(CC[C@@H]3CN(CC(=O)N(C)C)C[C@@H]32)C(=O)N1CC1CC1 | -27.3

Row | Structure (SMILES) | Percent Effect [%]
61 | Cc1cnn(CC2CCCN2CC(=O)Nc2nc(C)cs2)c1 (stereo not given) | -8.49
62 | Cc1cnn(C2CCCN(C(=O)c3ccc(N(C)C)nn3)C2)c1 (stereo not given) | -0.265
63 | Cc1nc(C)n(C2CCCN(C(=O)c3ccc4c(c3)COC4)C2)n1 (stereo not given) | -16.5
64 | CCn1cc(N)c(C(=O)NCc2cnn(C)c2)n1 | -25.8
65 | Cc1ccc2cc(C3(O)CCN(C(=O)CN4CCCC4)CC3)ccc2n1 | -47.1
66 | CCc1ccc(CN2C[C@@H]3OCCN(c4ccnc(N(C)C)n4)[C@@H]3C2)o1 | -25.6
67 | Cn1c(Cn2cccn2)nnc1C1CCCN(c2ccncc2)C1 (stereo not given) | -3.13
68 | O=C(CCc1nc2cccnc2[nH]1)NCc1cccnc1 | -44
69 | Cc1cc(C[C@@H]2CCC[C@H]2NCc2cc(C)c(O)c(C)c2)on1 | -2.65
70 | CC(C)n1[nH]c(=O)c2c1NC(=O)CC2c1cccnc1 (stereo not given) | -6.55
71 | COc1ccc(CNCc2ccnc(N3CCCCC3)c2)cc1OC | -57.5
72 | COc1cccc(OCC2CCCN(C(C)=O)C2)c1 (stereo not given) | -11
73 | Cc1ccoc1C(=O)NC1CCN(Cc2csc3c(F)cccc23)CC1 | -64.2
74 | O=C(NC[C@@H]1CCCN1)c1cc(COc2cccc(C(F)(F)F)c2)[nH]n1 | -15.7
75 | CN1CCCC1c1ccc(C(=O)N2CCc3ccccc3C2)s1 (stereo not given) | -38.1
76 | c1cnnc(N2CCCC(NCc3nnc(-c4ccco4)o3)C2)c1 (stereo not given) | -79.7
77 | Cc1nc(C)c(C(=O)NCCNC(=O)Cc2ccccc2)s1 | 11.1
78 | O=C(C1SCCc2sccc21)N1CCN(CCO)CC1 (stereo not given) | 24.8
79 | O=C(c1cc[nH]n1)N1CCCC1C1CCN(Cc2ccccc2)CC1 (stereo not given) | -28.1
80 | CCCS(=O)(=O)N1CCN(c2cc(-n3cnc(C)c3C)nc(C)n2)CC1 | -17.5
